Data published in the supplement of paper PMC11417369.
The full ranking holds about 25,000 sequences; the median of “ln(normalized median fluorescence intensity)” is about 9.7, and the highest 2% start at about 11. The entries come from a sample that favours the highest values as a whole.

System: PfAP2-HC AP2 domain (GST-tagged)
Assay: gcPBM binding intensity (ln(normalized median fluorescence intensity)); higher = stronger DNA binding
Method in brief: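 Probes on an Agilent 4 × 180k array were primer-extended, double-stranded and 36 bp long, taken from intergenic genomic regions, with negative controls added. GST-tagged P. falciparum DNA-binding domains from E. coli, about 25 μg on average, were applied to the array for 1 h in 1× PBS containing 1% milk, 0.2 mg/ml BSA, 0.5% salmon testes DNA and 0.03% Triton X-100. Binding intensity, obtained after Alexa488 anti-GST antibody detection and a 488 nm scan, is the highest Masliner-normalised natural-log median intensity across replicate spots of either probe orientation.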

Sequence | gcPBM binding intensity (ln)
AAAACACCCAAACACACACACACATATATATATATA [CACACA_site9119] | 10.8
ACCATATAAATAAACACACACACACCCATATATATA [CACACA_site2321] | 10.6
CATACATAGAAACACACACACACACCCACCCACAAA [CACACA_site494] | 10.6
GTATCTCATTATTCGTGTACTAAACACATAAAAATA [XGTACX_site2262] | 9.58
TTATTCTTTTAATATACACACTTTGTCTTTTCGCGC [CACACA_site5525] | 9.9
TATATATAAATAAACACACACAAATATAATAAAAAA [CACACA_site3526] | 10.9
TATATATTAAAAATAGTGCAAAATAATATATATATA [GTGCAC_site9716] | 9.82
TACACAAGAAAATTCACACACACACCGATATATATA [CACACA_site6008] | 10.7
TTAATTACATGTAATTGTACTTAATTATAAGACATT [XGTACX_site464] | 9.52
AAAAAAAAAAAACACACACACAAAAAAAAATATATA [CACACA_site1105] | 11.3
AATAAGTATACACATACACACACACCCAAAAAAAAA [CACACA_site8034] | 11
AATAACCACAGACACACACACATATAAATATAAATA [CACACA_site7631] | 10.9
AAAAAAAAAAAACATACACACATACATACAGATATA [CACACA_site4681] | 10.1
ACATTATATAAAATATGTACATATAAAAAATTCTAT [XGTACX_site1617] | 9.77
TACTTTTTTCCTATTATGTTTCTTATTTTTATAAAT [XGTACX_negctrl_site561] | 9.78
AAAAAGAAAAAACTTACACACATATATACAGACATG [CACACA_site550] | 10
CACGCATACAGACACACACACACACCCATATATATA [CACACA_site636] | 10.6
AAAAAAAACAGACACATACACACAAAAATGTTATAA [CACACA_site82] | 10.9
TTTTTAAAATATTTAACACACAATTTTAATGCATAA [CACACA_site6036] | 9.61
TAACAATATCTAGATACACACACATATCTCTCAATC [CACACA_site8122] | 10.4
AAAAAACTTCACATATGTACTTAAAAAAAATTAAAA [XGTACX_site2368] | 9.43
TATATATATATATACACACACACACCCATATATATA [CACACA_site2538] | 10.4
AAAGCACGCAAGAATACACACAAATATTATAAAAAA [CACACA_site6206] | 10.1

Sequence | gcPBM binding intensity (ln)
TCATAAAGAACAAAGTGTACCTATATATTACATACA [XGTACX_site7595] | 9.59
CATATTCCCCCCCACACACACACACCCATACATACC [CACACA_site2303] | 10.6
AAACATAAGAGACACACACACATATATAAATAAATA [CACACA_site7674] | 10.5
CATACAGATATATATACACACATACAGATAAATACA [CACACA_site4592] | 9.95
TACAGACATAGACACACACACACGCATAAAAAAAAA [CACACA_site6820] | 11.4
TAGATACAGAAACACACACACACATACATATATACA [CACACA_site3437] | 10.6
TATACAATATAAAATACACACGCACCCAAAAAAAAA [CACACA_site9174] | 10.3
TGTTGCAAAACAAAAAAAAAAAAAAAAAATAATAAT [CACACA_negctrl_site1642] | 9.52
ATATATTTATATATTACACACAATATTGTAGACATA [CACACA_site4669] | 9.74
CATATATAAAAAAACACACACATATATATATATATA [CACACA_site1195] | 10.2
AAATAATATAAACATACACACACACCGATATATATA [CACACA_site8945] | 10.7
GATGATTATATATATACGCACACTTTTTTTTTTTTT [CACACA_site2652] | 9.94
TATATATATATATATACACACACACCCATATATATA [CACACA_site8812] | 10.3
ATAGTAAACGAAATAAAAAGATTAGCATAATATCCT [CACACA_negctrl_site1730] | 9.79
ATATATAACGGGCACACACACATTTACGTATGAATA [CACACA_site1833] | 11.1
AAAGCACCCATGCACACACACAAAGGAAAAGAAAAA [CACACA_site6249] | 10.3
CGTATTTATATAATTACACACCATATTTTAATTATT [CACACA_site5960] | 9.76
TAGAAGCATTGACACACACACATACATACACATACA [CACACA_site6802] | 11.2
AAAAAAAAAAAACATACACACAAATATATACATACA [CACACA_site4011] | 10.2
CTTATAATATTACGGGTGCTATAAATACATTATATT | 9.72
ATAAAATACATATAAACACACATATAAACCGACATA [CACACA_site2477] | 10.1
ATTAAATAAAAAAACACACACATATATACATATATA [CACACA_site3445] | 10.6
GTTATAGAAGCATTCACACACACACCCACATACACA [CACACA_site1465] | 11.2

Sequence | gcPBM binding intensity (ln)
AAAAAAAAAAAAAAAACACACATAAAAATATAATAA [CACACA_site3855] | 9.9
ATATTTATTTATAATTGTACTAATAATATATTTTAA [XGTACX_site587] | 9.51
ATATGTACATATCTCATGCACTTAACAAAAAAAAAG [GTGCAC_site9898] | 9.56
TGTACAAATATGTTGAAAATAAAATTTCAATATATT [XGTACX_negctrl_site13] | 9.32
ATATAACATGGACACACACACATATATATATATTAT [CACACA_site6135] | 10.4
TACACGCATAGACACACACACACACGCATATAAATA [CACACA_site6446] | 11.3
AAAGAAAAAAAAAACACACACACACGCATTCAATAT [CACACA_site6169] | 10.7
TATAATAAAATATGTACACACATACAGACATATATA [CACACA_site6693] | 9.99
TTTGGTTATATTTAAAAAAGACTAATGAAAATTAAA [XGTACX_negctrl_site526] | 9.35
TATAAATATAAATACACACACACACGCCAAAGCGTA [CACACA_site6181] | 11
ATATATATATATGTCTGTACATAAAAAATAATAAAT [XGTACX_site3122] | 9.68
AAAAAAATTTCACATTGTACTTTAATAATATACTAC [XGTACX_site7264] | 9.64
ATAAAGAAAAATAGAAGTACATATATGCATGTTAAT [XGTACX_site4480] | 9.86
CGTAGCCGCACTAACACACACAAATATACGCAATCA [CACACA_site2898] | 10.1
TTTTTTTTTGAATACAGTACACAAGTGTTAAGTTTA [XGTACX_site7069] | 9.36
AAACTTGACGGACACACACACACATATATAAAAAAA [CACACA_site4577] | 11.6
TCTTACAAAAAACAAACAGAGAAAAATATAAGGAAA [XGTACX_negctrl_site520] | 9.61
TTTTAATGAAAACACACACACACATATATATATATA [CACACA_site5295] | 11.1
TTTTACTTAAGACACACACACACAAAAAAAAAAAAA [CACACA_site6573] | 10.8
TTAAAAAAAAAACACACACACATACCCATATATATA [CACACA_site5768] | 10.4
AAAAAGAAAATATATACACACCAAAAAAAAAAAAAA [CACACA_site5698] | 9.75
AAAAAAAAAAAAAACACACACACAAGAGTATATAAA [CACACA_site6580] | 11.1
TATGTGAATATAATCACACACAATACGGAAACCCAC [CACACA_site2725] | 9.99

Sequence | gcPBM binding intensity (ln)
GTTATAGAAGCATTCACACACACACCGACATACACA [CACACA_site4914] | 10.3
TTGGCATACAGACACACACACACACCCCCACATATA [CACACA_site590] | 10.9
TACATATACAGACACACACACACACCCCCACAAAAA [CACACA_site495] | 10.8
TCATAGTATAAACACACACACACACCCATATATATA [CACACA_site8512] | 11
AAAAAACAAAAAAAAAAAAAAATAATACAATATAAT [CACACA_negctrl_site1630] | 9.56
AAAAAAAAAAAAAGCACACACACATATGCGTATATA [CACACA_site953] | 10.3
ACAAATAAATAAAAAACACACACAAATAAATAAATA [CACACA_site8708] | 10.6
TACATATATATATACACACATACATATATATACGCA [CACACA_site792] | 9.85
AAAAAAAACAGACACACACACACATATACATACATA [CACACA_site2665] | 11.5
AATAAAAAAAAATGCACACATATATATATATATATA [CACACA_site2421] | 9.71
TATATAAAGAAACACACACACACCTTATAATTATTA [CACACA_site4062] | 11.2
ATACAATACAAAAACACACACAAAAAAAGAAAAGGA [CACACA_site2156] | 10.4
ATATATATTTTATTATGTACATATAAATATTACACA [XGTACX_site4062] | 9.57
ATTTGGCATAGACACACACACACACGCACGCACATA [CACACA_site6424] | 11.1
CATATACTCGGACACACACACACACCGACAAAAAAA [CACACA_site4433] | 11.1
AAAAAAAATATATATGCACACACAAAAAAACAAATT [CACACA_site8349] | 10.2
TATATATAGAAACACACACACACATATATATATATA [CACACA_site4116] | 10.3
CACACCCACCAACACACACACAAAAAAAAAAAGAAA [CACACA_site500] | 10.4
TTTTTTTAAAACAAAAAAAAAAAAAAAAAAAAAAAA [TGCATGCA_negctrl_site418] | 8.22
AAAAAAAAAAAAAAATGTACAAAAATTACTATAAAA [XGTACX_site7683] | 9.48
